Measurements published in PubChem BioAssay (NCATS).
Inconclusive results are not listed. The source made the active and inactive calls. Calls follow the shape of the dose curve; as a rule, active = well fitted curve in the direction sought with a large enough effect; inconclusive = small, poorly fitted or top-dose-only effect, or another doubt; inactive = no such curve, though single readings can be large; an effect the other way counts as inactive or inconclusive.

Columns and labels:
[1] = target: Arylsulfatase A (Homo sapiens) (UniProt P15289); assay: qHTS screen for enhancers of Arylsulfatase A (ASA1): LOPAC Validation Assay (AID 720538); also: potency is read from the fitted curve at half-maximal effect
In short: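 First, ASA-I179S fibroblasts from an MLD patient adhered for 6 hrs. Next, compounds were added for 48h. Then pNCS substrate (0.5mM final) with lysis buffer reacted 14h at room temperature before NaOH stop and fluorescence measurement.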

[2] = qHTS for compounds that reverse cellular toxicity of Amyloid beta (A-beta) peptide in yeast: LOPAC Validation Assay (AID 720559)
In short: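 Activity is expressed relative to DMSO and an equimolar ferric chloride/clioquinol mix. Compounds were pinned into medium with A-beta-expressing yeast, grown 48 hr at 30 C, then read by absorbance at 600 nm.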

[3] = qHTS for Activators of Parkin Expression: LOPAC Validation Assay (NLuc Reporter) (AID 720572; also: potency is read from the fitted curve at half-maximal effect)
In short: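 Compound effects on Parkin promoter activity were measured as NanoLuc luminescence after 24 h at 37 C. The neuronal reporter line also carried FLuc, which was read first. LOPAC compounds were tested at 7 concentrations, with normalization to DMSO (0%) and positive control (100%).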

[4] = qHTS for Activators of Parkin Expression: LOPAC Validation Assay (FLuc Reporter) (AID 720573)
In short: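 A neuronal cell line harbouring FLuc and NLuc reporters behind the Parkin promoter was exposed to compounds for 24 h. Firefly luciferase signal, measured after 10 min with detection reagent, was scaled to DMSO and positive-control wells.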

Measured: Potency

Arylsulfatase A (Homo sapiens), sequence (P15289 whole entry, looked up): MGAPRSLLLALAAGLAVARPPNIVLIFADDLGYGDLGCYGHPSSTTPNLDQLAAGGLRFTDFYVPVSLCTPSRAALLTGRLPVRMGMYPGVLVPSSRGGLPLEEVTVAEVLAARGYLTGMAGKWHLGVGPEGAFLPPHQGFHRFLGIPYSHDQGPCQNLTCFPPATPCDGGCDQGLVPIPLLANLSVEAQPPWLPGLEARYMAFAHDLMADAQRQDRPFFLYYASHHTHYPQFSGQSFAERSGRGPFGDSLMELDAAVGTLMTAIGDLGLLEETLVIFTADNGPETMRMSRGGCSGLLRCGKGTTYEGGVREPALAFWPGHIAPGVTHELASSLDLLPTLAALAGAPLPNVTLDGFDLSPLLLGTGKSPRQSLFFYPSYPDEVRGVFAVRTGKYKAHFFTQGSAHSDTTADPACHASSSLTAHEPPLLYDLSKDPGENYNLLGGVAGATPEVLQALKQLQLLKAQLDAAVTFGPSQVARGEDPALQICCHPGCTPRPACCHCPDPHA

N=C(N)c1ccc(OCCCCCOc2ccc(C(=N)N)cc2)cc1 (tested in a mixture with another compound)
inactive: all assays above

CN1CCCC1CCOC(C)(c1ccccc1)c1ccc(Cl)cc1 (stereo unspecified)
inactive: all assays above

CC[n+]1c(/C=C/C=C2/N(C)c3ccccc3C2(C)C)sc2ccccc21
inactive: all assays above

C[C@@H](NCCc1ccc(O)cc1)[C@@H](O)c1ccc(O)cc1
inactive: all assays above

COc1cccc(OC)c1OCCNCC1CSc2ccccc2O1 (stereo unspecified)
active: [1] 1.07 µM
inactive: all other assays above

N[C@@H](Cc1ccc(F)cc1)C(=O)O
inactive: all assays above

NCCNS(=O)(=O)c1cccc2c(Cl)cccc12
inactive: all assays above

[N-]=[N+]=Nc1ccc(C(=O)CSC[C@H](NC(=O)CC[C@H](N)C(=O)O)C(=O)NCC(=O)O)cc1
inactive: all assays above

N=C(N)SCCN
inactive: all assays above

N[C@H](C(=O)O)[C@H](O)C(=O)O
inactive: all assays above

Nc1nc2c(nc(Br)n2C2OC3COP(=O)(O)O[C@@H]3C2O)c(=O)[nH]1 (stereo partly specified)
inactive: all assays above

O=C(O)/C(=C/c1c(C(=O)O)[nH]c2cc(Cl)cc(Cl)c12)c1ccccc1
inactive: all assays above

OC[C@H]1NC[C@@H](O)[C@@H]1O
inactive: all assays above

Fc1ccc(CN(C2=NCCN2)c2c(Cl)cccc2Cl)cc1
inactive: all assays above

Clc1nccc2c1ccc1ccccc12
inactive: all assays above

OCC1NCC(O)C(O)C1O (stereo unspecified)
inactive: all assays above

c1ccc(CN2CCC3(CCCc4ccccc43)CC2)cc1
inactive: all assays above

COc1ccc(CCn2nnnc2C2(c3ccc(C)cc3)CC2)cc1
inactive: all assays above

C[C@@]1(C2CCCC2)Cc2cc(OCC(=O)O)c(Cl)c(Cl)c2C1=O
inactive: all assays above

NC(N)=N[C@@H](CCC(=O)O)C(=O)O
inactive: all assays above

C#CCn1c(=O)c2c(ncn2C)n(C)c1=O
inactive: all assays above

CC#CCOC(=O)c1c(C)nc2sc3c(c2c1N)CCC(O)C3 (stereo unspecified)
inactive: all assays above

CC(N)(Cc1ccc(O)c(O)c1)C(=O)O (stereo unspecified)
inactive: all assays above

COc1ccccc1N1CCN(CCCNc2c(C)c(=O)n(C)c(=O)n2C)CC1
inactive: all assays above

Cc1nc2n(c(=O)c1CCN1CCC(c3noc4cc(F)ccc34)CC1)CCCC2O (stereo unspecified)
inactive: all assays above

CCn1c(=O)[nH]c2cc(Cl)c(Cl)cc21
inactive: all assays above

COc1ccc(NC(=O)c2ccc(-c3ccc(-c4noc(C)n4)cc3C)cc2)cc1N1CCN(C)CC1
active: [3] 20.6 µM
inactive: all other assays above

CCCCCCCCCCC/C=C\C(C)(C)/C=C\CCCC(=O)O
inactive: all assays above

OC[C@H]1O[C@H](n2cnc3c(N[C@H]4CCC[C@@H]4O)ncnc32)[C@H](O)[C@@H]1O
inactive: all assays above

CCCCCC(O)CCCC(=O)O (stereo unspecified)
inactive: all assays above

NC1CCN(O)C1=O (stereo unspecified)
inactive: all assays above

C=C1C(=O)O[C@@H]2[C@H]3O[C@]3(C)CCC=C(C)CC[C@@H]12
inactive: all assays above

CNc1cc(NS(=O)(=O)c2ccc(N)cc2)nc(NC)n1
inactive: all assays above

NS(=O)(=O)c1cccc2c1c([N+](=O)[O-])cc1nc(O)c(O)nc12
active: [1] 10.7 µM
inactive: all other assays above

CCCCCCCCCC(=O)NC(CN1CCOCC1)[C@H](O)c1ccccc1 (stereo partly specified)
inactive: all assays above

CCCCCCC/C=C\CCCCCCCCC(=O)O
inactive: all assays above

CC(=O)/C(C)=N/O
inactive: all assays above

CC1C(=O)N(C)C(=O)c2nc[nH]c21 (stereo unspecified)
inactive: all assays above

CN(C)C(=O)/N=N/C(=O)N(C)C
inactive: all assays above
